Assay outcomes as filed in PubChem.
Most compounds without a hit are left out; they make up all but 0.82% or so of the library.
Keap1 Nrf2 FP = Keap1-Nrf2 protein-protein interaction inhibitors, primary screen, biochemical, fluorescence polarization, single point; Keap1 Kelch-Nrf2 peptide fluorescence polarization, 1536-well; 0.15% of 340,000 active; inhibition, % at 9.4 µM; Kelch-like ECH-associated protein 1 (Homo sapiens), Q14145; in the data active means inhibition above about 12%; inconclusive means no clear call, values can overlap the other calls; inactive means below about 7.3%;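 further: human Keap1 Kelch domain with fluorescein labeled Nrf2 9mer peptide probe; 0% = neutral control wells and 100% = peptide positive control; higher means more block of Keap1 binding to Nrf2 peptide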
Cardiac RTF inh = cardiac RTF calcium sensitivity inhibitors, primary screen, biochemical, IANBD-TnC fluorescence, EC70 calcium. IANBD-labeled cardiac RTF, Ca2+ fluorescence. inhibition, % at 7.15 µM. 0.12% of 340,000 active;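 active means inhibition above the mean inhibition of all tested compounds plus 3 SD, cut at about 17% in these data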;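 further: assay run at fixed EC70 calcium of 1.6 mM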
cardiac RTF act = cardiac RTF calcium sensitivity activators, primary screen, biochemical, IANBD-TnC fluorescence, EC20 calcium. IANBD-labeled TnC RTF fluorescence at EC20 calcium; 0% EC20 calcium, 100% full calcium. activation, % at 7.2 µM. 0.24% of 340,000 active;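 active means activation above the mean over all tested compounds plus 3 SD, cut at about 30% in these data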;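 further: rise in fluorescence read as greater calcium sensitivity of cardiac thin filaments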
E coli Lon inh = inhibitors of E. coli Lon protease, primary screen, biochemical, fluorescence polarization; purified E. coli Lon protease; inhibition, % at 7.94 µM; P0A9M0; 0.42% of 360,000 active; in the data active means inhibition above about 13%, passing the limit was not always enough;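 further: 0% = enzyme with probe and DMSO and 100% = no enzyme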
Target sequence (P0A9M0 whole entry, looked up): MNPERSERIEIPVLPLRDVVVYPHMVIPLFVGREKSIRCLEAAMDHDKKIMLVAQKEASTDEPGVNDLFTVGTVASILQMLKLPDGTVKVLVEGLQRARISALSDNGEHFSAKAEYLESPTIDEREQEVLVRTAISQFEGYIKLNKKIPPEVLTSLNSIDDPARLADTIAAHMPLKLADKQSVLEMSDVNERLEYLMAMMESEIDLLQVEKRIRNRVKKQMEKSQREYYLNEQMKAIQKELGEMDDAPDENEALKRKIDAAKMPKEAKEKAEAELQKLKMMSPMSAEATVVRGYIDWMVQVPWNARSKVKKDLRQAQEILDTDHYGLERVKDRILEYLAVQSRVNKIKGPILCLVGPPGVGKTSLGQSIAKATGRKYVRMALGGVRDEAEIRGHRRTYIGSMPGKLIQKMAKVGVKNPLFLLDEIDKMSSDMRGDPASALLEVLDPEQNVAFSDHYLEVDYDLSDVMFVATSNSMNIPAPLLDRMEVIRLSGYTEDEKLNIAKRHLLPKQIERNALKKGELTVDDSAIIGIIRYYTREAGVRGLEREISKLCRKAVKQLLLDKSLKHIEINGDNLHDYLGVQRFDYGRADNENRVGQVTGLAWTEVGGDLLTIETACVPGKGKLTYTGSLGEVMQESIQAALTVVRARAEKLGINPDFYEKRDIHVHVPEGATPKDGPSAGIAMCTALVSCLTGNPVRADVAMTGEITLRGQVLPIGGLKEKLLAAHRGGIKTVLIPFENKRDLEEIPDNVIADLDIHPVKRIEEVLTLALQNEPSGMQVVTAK
C-LANA FP = inhibitors of KSHV C-LANA binding to DNA, primary screen, biochemical, fluorescence polarization, FAM-LBS DNA, MBP-C-LANA, single point; Kaposi's sarcoma herpesvirus LANA C-terminal domain (residues 932-1162) DNA binding; inhibition, % at 9 µM; 0.078% of 340,000 active; AID 504423, 2011;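 active means highest replicate inhibition at or above 60% at 9 µM, even if other replicates fall short; inactive means all replicates below 60% inhibition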;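 further: 0% = neutral control wells and 100% = 4 µM acridine orange control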
E coli Lon conf = E. coli Lon protease inhibitor retest, confirmation, biochemical, fluorescence polarization. shares compounds with E coli Lon inh. purified E. coli Lon. inhibition, % at 7.94 µM. 31% of 1,400 active. AID 602230, 2012; in the data active means inhibition above about 16%;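 further: 0% = enzyme with probe and DMSO and 100% = no enzyme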
Starred values were filed as active, the others as inactive; i = inactive; u = inconclusive; x = no result shown; + = active, no number.

SMILES | Keap1 Nrf2 FP | Cardiac RTF inh | cardiac RTF act | E coli Lon inh | C-LANA FP | E coli Lon conf
Cc1oc(/N=C/c2ccccc2O)c(C#N)c1C | -1.4 | -5.0 | 0.3 | 6.2 | 3.0 | x
O=C(Cc1c(F)cccc1Cl)Nc1ccccc1-c1ccccc1 | -5.7 | 3.4 | -6.9 | 20.2* | -1.8 | -26.3
Cc1cccc(-c2cccc(NC(=O)C3CCCN(C(=O)c4cccnc4)C3)c2)c1 (stereo not given) | 3.1 | 4.1 | -7.0 | -4.0 | 1.9 | x
Cc1cc(C(=O)COc2ccccc2C(N)=O)c(C)n1C | -1.5 | -0.1 | -0.5 | 7.6 | -0.1 | x
CC(=O)N/N=C/c1cc(C(C)C)cc(/C=N/NC(C)=O)c1O | u | -17.4 | 9.7 | 69.4* | 32.2 | 100.5*
Cc1ccc(S(=O)(=O)N2CCN(C(=O)COC(=O)/C=C/c3ccccc3)CC2)c(C)c1 | -1.3 | 4.0 | 0.4 | 6.8 | 0.8 | x
F[B-](F)(F)c1cc2ccccc2s1 | -4.7 | -1.6 | 1.0 | 31.4* | 0.1 | 43.9*
O=C(Nc1ccc(S(=O)(=O)Nc2ncccn2)cc1)c1ccc(Br)s1 | 0.9 | 1.1 | -3.6 | 27.7* | 2.2 | 34.2*
N#Cc1ccccc1OCCCN1CCC(C(O)(c2ccccc2)c2ccccc2)CC1 | x | x | x | -5.6 | x | x
COc1ccccc1C(=O)OCC(=O)Nc1cccc(S(=O)(=O)N2CCCC2)c1 | -4.6 | 1.8 | -7.2 | 9.2 | 0.1 | x
COC(=O)c1cc2ccccn2c2c(C(=O)OC)c(C(=O)OC)cc1-2 | -1.1 | -3.9 | 2.9 | -0.4 | 1.7 | x
N#CC1(C#N)COC23CCCCC2C1(C#N)C(=N)O3 (stereo not given) | 21.0* | -34.8 | 22.1 | 23.3* | 45.0 | 10.0
CCN(CC)c1ccc(C(=O)O)cc1 | -3.6 | 10.4 | 0.6 | 1.3 | 1.1 | x
COc1ccc(/C(O)=C2/C(=O)C(=O)N(CCCN3CCOCC3)C2c2ccc(Cl)cc2)cc1 (stereo not given) | x | x | x | -6.8 | x | x
CCOc1ccc(-c2c[n+](=O)c3c(n2[O-])CCCC3)c(OCC)c1 | -2.3 | -10.2 | -1.3 | 68.1* | -0.5 | 1.3
CCCC(c1nnnn1CCOC)N1CCN(C(=O)c2ccco2)CC1 (stereo not given) | 0.7 | -2.8 | 2.1 | 29.3* | -0.7 | -7.2
CSCC[C@H](NC(=O)Nc1ccc(S(N)(=O)=O)cc1)C(=O)O | 1.8 | -13.7 | 1.6 | -2.3 | -1.2 | x
CCN(CC)Cc1cc(O)c(CN(CC)CC)cc1O | 4.9 | -10.6 | 6.8 | 34.6* | 25.4 | 29.5*
Cc1cccc(-c2cccc(NC(=O)C3CCCN(C(=O)c4csc(C)n4)C3)c2)c1 (stereo not given) | -0.8 | -6.9 | -0.5 | 78.9* | -0.9 | 6.2
CC1C(=O)C(C)C(c2ccco2)NC1c1ccco1 (stereo not given) | 1.4 | -10.4 | 2.6 | 24.3* | 2.0 | -5.1
O=C1CCC/C(=N\NC(=O)c2ccc(COc3cccc4cccnc34)cc2)C1 | -1.7 | -4.6 | 0.2 | 37.4* | 1.2 | 2.9
Cc1nnc(N2C(=O)C(O)=C(C(=O)c3ccco3)C2c2ccc(F)cc2)s1 (stereo not given) | -4.2 | -8.7 | 9.8 | 9.2 | 6.0 | x
COc1cc(NC(=O)c2ccc(F)cc2)ccc1NC(=O)c1cc2ccccc2o1 | -5.5 | -2.8 | 5.4 | 0.2 | -4.9 | x
COc1cccc(/C=N/NC(=O)c2ccc(=O)n(C)c2)c1OC | 2.3 | -3.5 | 0.3 | 22.4* | -1.2 | 3.6
C=CCN(CC=C)c1nc2ccccc2nc1C(C#N)C(=O)OC(C)C (stereo not given) | -5.1 | -15.0 | 5.1 | 15.8* | 3.3 | -12.5
SMILES | Keap1 Nrf2 FP | Cardiac RTF inh | cardiac RTF act | E coli Lon inh | C-LANA FP | E coli Lon conf
Cc1ccc(CSc2nnc(SCC(=O)N/N=C/C=C/c3ccco3)s2)cc1 | -2.4 | 3.1 | 0.8 | -23.4 | 1.9 | x
COc1ccccc1Cc1c(-c2ccc(C#N)cc2)nc2ccc(C)cn12 | x | x | x | -8.9 | x | x
O=c1cc(-c2ccccc2Cl)oc2ccc([N+](=O)[O-])c(O)c12 | -5.0 | -3.8 | -4.7 | 6.5 | 0.0 | x
CCOC(=O)/C=c1\s/c(=C\c2ccc(C)cc2)c(=O)n1CC(=O)NCc1ccco1 | -0.2 | -5.3 | 5.4 | 24.0* | -4.6 | -1.6
Cc1ccccc1-c1cc2nc(NCCOc3ccccc3Cl)n(C)c(=O)c2s1 | x | x | x | 1.3 | x | x
C#CCN1C(=O)S/C(=C\c2ccc(-c3ccc(C(=O)O)cc3C)o2)C1=O | -8.1 | 0.4 | 5.2 | -15.7 | 17.1 | x
COc1ccc(N)cc1-n1c(C)ccc1C | -1.0 | -11.8 | 6.5 | 51.6* | 2.1 | 18.1*
C(=Cc1c[nH]c2ccccc12)c1nccc2ccccc12 | -3.8 | -20.3 | 23.2 | 11.4 | 4.7 | x
CSc1ccc(C2C(C(=O)c3ccco3)=C(O)C(=O)N2c2nnc(SC)s2)cc1 (stereo not given) | 0.8 | -27.5 | 23.8 | 40.8* | 4.0 | 48.8*
O=C1NC2=C(C(=O)CCC2)C(c2ccccc2[N+](=O)[O-])N1 (stereo not given) | 0.2 | 1.2 | 1.3 | 24.5* | 7.8 | -7.2
O=C(Oc1ccc2c3c(c(=O)oc2c1)CCCC3)c1cccs1 | -4.9 | -30.6 | -8.6 | 18.1* | 1.6 | 25.4*
CCN1CCN(Cc2c(O)ccc3c2O/C(=C\c2ccccc2)C3=O)CC1 | -11.6 | -48.6 | 25.9 | -47.3 | 16.7 | x
Cc1ccc(NC(=O)CSc2nnc(-c3ccco3)c(-c3ccco3)n2)cc1 | 3.1 | -0.9 | -4.5 | 161.3* | 2.3 | -12.2
CN(Cc1nccn1C)C(=O)C1CCC(=O)N(CCc2ccc(Cl)cc2)C1 (stereo not given) | -1.7 | 2.9 | 1.5 | 1.4 | -1.2 | x
Cn1cnnc1SCC(=O)Nc1ccc2ccccc2c1 | -0.9 | -1.8 | -2.3 | 14.0* | -0.9 | 1.3
CC(=O)C(c1ccccc1)C(c1ccccc1)C(C)[N+](=O)[O-] (stereo not given) | -1.5 | -4.8 | 2.5 | -14.7 | -7.4 | x
CCCNC(=O)c1ccc2c(=O)c(O)c(-c3ccsc3)[nH]c2c1 | 2.7 | -7.7 | 2.9 | + | -1.5 | 181.6*
COc1ccc(C)cc1S(=O)(=O)NCC(c1ccco1)N1CCc2ccccc2C1 (stereo not given) | -5.0 | 2.8 | -7.6 | -3.0 | -0.5 | x
O=c1cc(-c2ccccc2)oc2cc(O)c(O)c(O)c12 | -1.0 | 2.5 | 1.6 | -0.9 | 3.9 | x
